HCV inhibitor: inhibitors of hepatitis C virus infection | Huh7.5.1 HCVcc-Cre infection, luciferase reporter, 44 h | Potency, µM (highest dose often 41.8 µM), inactives show at the top dose activity change, negative = inhibition, actives largely listed as inhibitors | hit rate 3.4% among 340,000; further: on the % scale 0 is the no-effect control and ±100 the full control effect
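Cells seeded at 1,000/well and cultured 4 h, then compounds added followed by HCVcc-Cre virus (~0.5 moi). After 44 h further culture, luciferase substrate was added, plates held 15 min at room temperature, and luminescence read for 15 sec.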
NS1 inh: inhibitors of influenza NS1 protein function; Potency, µM (titrated, usually from 46.1 µM), for inactives: at the top dose activity, positive = more growth; hit rate 0.4% among 270,000; calls by dose curve; further: actives are rising curves; nearly all actives have a fitted effect of over 50% in size
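S. cerevisiae expressing influenza A NS1, grown in glucose, washed, then diluted 1:100 into pH 6.0 -URA galactose medium with 23 nl compound. Growth recovery read as OD600; NS1-free strain serves as control.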
VACV mCherry inh: inhibitors of vaccinia virus infection (mCherry reporter signal) | AID 720579 | Vaccinia virus mCherry reporter infection, fluorescence | Potency, µM (titrated, usually from 36.5 µM), without a hit: at the highest dose activity change, negative = inhibition, hits mostly inhibitors | hit rate 0.63% among 310,000; calls by dose curve; tested in A549 cells; further: on the % scale 0 is the no-effect control and ±100 the full control effect; nearly all actives have a fitted effect of over 35% in size
Vaccinia Venus: vaccinia inhibition (Venus reporter); hit rate 0.46% among 330,000; AID 720580; Vaccinia virus Venus reporter expression, fluorescence; Potency, µM (doses to about 36.5 µM), for the others: at the top dose activity change, negative = inhibition, hits mostly inhibitors; calls by dose curve; tested in A549 cells; further: on the % scale 0 is the no-effect control and ±100 the full control effect; nearly all actives have a fitted effect of over 30% in size
Pf growth 96h: P. falciparum growth inhibition at 96 hours | hit rate 6.9% among 320,000 | Potency, µM (top dose mostly 28.7 µM), without a hit: at the top dose activity change, negative = inhibition, most hits filed as inhibitors | P. falciparum luciferase reporter growth, 96 h | AID 504834; further: on the % scale 0 is the no-effect control and ±100 the full control effect
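Two-generation exposure (96 h) targets delayed-death phenotype. Reporter parasites carrying integrated firefly luciferase, in red cells at 2% hematocrit and 0.05% parasitemia final, kept at 37 C, 5% CO2; luminescence loss indicates inhibition.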
Pf growth 48h: P. falciparum growth inhibition at 48 hours (one generation) | P. falciparum luciferase growth in erythrocytes, 48 h | Potency, µM (top dose mostly 28.7 µM), for inactives: at the highest dose activity change, negative = inhibition, actives largely listed as inhibitors | hit rate 5.9% among 310,000 | AID 504832; further: on the % scale 0 is the no-effect control and ±100 the full control effect
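First compound was added to culture medium, then infected red cells at 0.1% parasitemia and 2% hematocrit (final). After incubation at 37 C under 5% CO2, luciferase detection reagent was dispensed and light output recorded.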
* hit, by the source's call; i = inactive; ? = inconclusive; . = not tested or not shown; [ ] = remark or other dose. In the library only some 11% were active in any assay of this set; here they are far more common. Unless noted, the call rests on the fitted dose curve; in most records, active means well fitted inhibition curve with a large enough effect; inconclusive means small, poorly fitted or top-dose-only effect, or another doubt; inactive means no such curve, though single readings can be large or run the other way. Potency means the concentration at half of the fitted maximal effect.

SMILES | HCV inhibitor | NS1 inh | VACV mCherry inh | Vaccinia Venus | Pf growth 96h | Pf growth 48h
CCOC(=O)C1CCCN(C(=O)c2cc(S(=O)(=O)N3CCCCCC3)ccc2OC)C1 (configuration not stated) | 7% | . | . | . | 9.3µM* | 9.3µM*
Oc1cc2c(cc1CN1CCN(c3cccc(C(F)(F)F)c3)CC1)CCC2 | -2% | -2% | -17% | -7% | 1.2µM* | 1.7µM*
COC(=O)c1ccccc1S(=O)(=O)NCc1nc2nc(C)cc(C)n2n1 | 5% | 4% | i | 3% | 13µM* | 37%
O=C(CC1CCCCC1)NCCS(=O)(=O)N1CCN(c2ccccc2)CC1 | 14% | . | i | -14% | -1% | 2%
O=[N+]([O-])c1cccc(CN(CCO)Cc2ccccc2)c1 | 13% | 2% | . | . | 59% | 2%
O=C1CN(C(=O)N[C@@H](Cc2ccccc2)C(=O)N[C@@H](Cc2ccccc2)C(=O)O)c2ccccc2N1 | 13% | 13% | 5% | 0% | ? | ?
Cc1cccn2c(=O)c3cc(S(=O)(=O)c4ccc(F)cc4)c(=N)n(Cc4ccco4)c3nc12 | 2.8µM* | 9% | -14% | -6% | 15µM* | 10µM*
COc1ccccc1C(c1nnnn1CCc1ccccc1)N1CCN(c2ccccc2)CC1 (configuration not stated) | ? | -11% | i | -12% | ? | -3%
Cc1cc2[nH]c(=O)c(=O)[nH]c2cc1S(=O)(=O)N1CCN(c2ccccc2F)CC1 | 6% | 3% | 9% | 6% | ? | ?
Cc1ccc(-c2cc(C(=O)N/N=C/c3ccccc3O)n[nH]2)o1 | ? | -36% | ? | ? | ? | 5.2µM*
O=[N+]([O-])c1cc(C(F)(F)F)cc([N+](=O)[O-])c1NCCNC(=S)Nc1ccc(Cl)c(Cl)c1 | ? | -38% | ? | ? | ? | 9.3µM*
C=C1[C@@H](O)CN(Cc2ccc(OC)cc2)S1(=O)=O | . | . | ? | 28µM* | . | .
COc1cccc(NC(=O)CCN2CCN(c3ccccc3F)CC2)c1 | -8% | -10% | -24% | -17% | 12µM* | 18%
COc1ccc(Nc2nc(NCc3ccco3)nc(N/N=C/c3ccccc3F)n2)cc1 | ? | 19% | -8% | -17% | 15% | ?
Cc1ccc(S(=O)(=O)N2CCC(C(=O)NC3CCCCC3C)CC2)cc1 (configuration not stated) | -10% | -6% | . | . | 34% | 6%
Cc1ncoc1C(=O)N1CCCC(C(=O)c2ccc(-c3ccccc3)c(F)c2)C1 (configuration not stated) | ? | -30% | . | . | ? | 47%
COC(=O)C1=C(C)N(Cc2ccccc2)C(=NCC(C)C)N[C@H]1c1cccc(F)c1 | 38% | -8% | ? | ? | ? | 13µM*
CN(Cc1ccccc1)C(=O)c1nc2ccccn2c1CN1CCCC1c1nccs1 (configuration not stated) | -2% | -3% | i | -8% | ? | 6.6µM*
Cc1nc2sccn2c(=O)c1S(=O)(=O)N1CCN(c2cccc(C(F)(F)F)c2)CC1 | 15% | -30% | -10% | -18% | 10µM* | ?
Cc1ccc(C(=O)NCC(=O)OCC(=O)c2ccc3c(c2)OCCO3)cc1C | 16% | -16% | -12% | -4% | 9% | .
O=C(c1ccccc1CCc1ccccc1)N1CCCC1 | -28% | -4% | . | . | 0% | ?
CC1=C(C(=O)Nc2ccc(C)cc2C)C(c2ccccc2C)n2ncnc2N1 (configuration not stated) | . | . | -2% | 4% | . | .
O=C(Nc1ccc(-c2noc(-c3ccccc3F)n2)cc1)c1cccs1 | -19% | -8% | i | -5% | 9.3µM* | 16%
CC(C)(C)NC(=O)C(c1ccncc1)N(C(=O)Cn1nnc(-c2cccs2)n1)C1CCCCC1 (configuration not stated) | 19% | 0% | -10% | 1% | 32% | 9.3µM*
Cn1c(-c2ccncc2)nc2ccccc21 | 6% | 2% | . | . | ? | 2%
SMILES | HCV inhibitor | NS1 inh | VACV mCherry inh | Vaccinia Venus | Pf growth 96h | Pf growth 48h
COc1cc(C(C(=O)NC2CCCC2)N(C(=O)c2snc(C(N)=O)c2N)c2ccccc2)cc(OC)c1OC (configuration not stated) | -10% | ? | i | -15% | 8.3µM* | ?
Cc1ccnc(-n2c(C)cc(/C=N/NC(=O)COc3cccc4cccnc34)c2C)c1 | -18% | 0% | i | -5% | -11% | -19%
COc1ccccc1NC(=O)c1sc2nc(C)c(C(=O)Nc3ccc(C)cc3C)c(-c3cccs3)c2c1N | . | . | -11% | 1% | . | .
O=C(c1cc(F)ccc1F)C1CCCN(Cc2cc(Cl)ccc2O)C1 (configuration not stated) | ? | -20% | -14% | -5% | ? | 4.1µM*
Cc1[nH]c2c(C)cccc2c1CCNC(=O)c1ccc2c(c1[N+](=O)[O-])C(=O)c1ccccc1C2=O | ? | -6% | -2% | 89% | ? | 12µM*
CCC(C)N(C(=O)c1csnn1)C(C(=O)NC(C)(C)C)c1ccccc1 (configuration not stated) | 7% | 2% | -14% | -8% | . | 11%
CC(=O)Nc1ccc(C(=O)N2CCCC(c3cc(C(=O)NCc4ccccc4)no3)C2)cc1 (configuration not stated) | . | . | i | 5% | . | .
N#Cc1ccccc1Cn1cc(C#N)c2ccccc21 | -1% | -1% | . | -13% | -7% | ?
COc1cc(Cl)c(C)cc1NC(=O)CSc1ccc(C)cc1 | ? | 7% | . | . | 0% | -15%
Cc1ccc(NC(=O)CCC(=O)NN=Cc2ccc(C)o2)c(C)c1 | . | . | 39% | 4% | . | .
O=C(CSc1nnnn1-c1cccc(Cl)c1)Nc1ccc2c(c1)CCC2 | 6% | 1% | . | . | 1.9µM* | 4%
CCOC(=O)c1ccc(NC(=O)CCOc2ccc(OC)cc2)cc1 | -19% | -46% | . | . | 43% | .
CCC1Oc2ccccc2N(CC(=O)NCc2ccco2)C1=O (configuration not stated) | 12% | -5% | . | . | ? | 5%
O=C(Nc1ccc(OCC(F)(F)C(F)F)cc1)c1ccncc1 | ? | . | i | -15% | 2% | 15%
O=C(CSc1nc(N2CCOCC2)nc(N2CCOCC2)n1)Nc1cccc(C(F)(F)F)c1 | -29% | ? | -3% | -6% | 2.1µM* | 11%
CC1Cc2ccccc2N1C(=O)c1ccnc(C(C)(C)C)c1 (configuration not stated) | ? | -50% | -14% | -12% | 30% | 12µM*
COc1cccc(CNC(=O)c2cccc(NC3=NC4CS(=O)(=O)CC4S3)c2)c1 (configuration not stated) | 13% | -7% | -5% | 8% | -10% | 31%
Cc1oc(-c2ccc(Cl)cc2)nc1CN1CCCC(C(=O)N2CCOCC2)C1 (configuration not stated) | -12% | 4% | . | . | 14% | ?
Cc1nnc(SCC(=O)c2cc(C)n(-c3ccc4c(c3)OCO4)c2C)s1 | 11µM* | -35% | -9% | -4% | -13%[5.75 µM] | ?
Nc1ccc(Sc2ccc([N+](=O)[O-])cc2)cc1 | 17% | . | -11% | -7% | 12µM* | -13%

Assay outcomes deposited in PubChem BioAssay by National Center for Advancing Translational Sciences (NCATS).
